# Screen size: about 62,000 compounds; about 420 (0.68%) were called active.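 How the source made its calls: active means inhibition above the mean of all tested compounds plus 3 SD (cut at about 43% in these data); inactive means the rest.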 The full list was thinned out, with actives kept by preference.
# Biological target: 5-hydroxytryptamine receptor 1A (Homo sapiens) (UniProt P08908)
# Assay: human 5-HT1a receptor antagonists, primary screen, cell-based, CHO, Ga15 NFAT-bla reporter (AID 612);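 further: receptor stimulated by 5-CT agonist at 100 nM near EC80; beta-lactamase reporter measured by ratiometric fluorescence of a cleavable substrate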
# Conditions: CHO 5-HT1a Ga15 NFAT-bla reporter, antagonist mode; at 10 µM; active compounds read high
# Sequence of 5-hydroxytryptamine receptor 1A (Homo sapiens) (P08908 whole entry, looked up): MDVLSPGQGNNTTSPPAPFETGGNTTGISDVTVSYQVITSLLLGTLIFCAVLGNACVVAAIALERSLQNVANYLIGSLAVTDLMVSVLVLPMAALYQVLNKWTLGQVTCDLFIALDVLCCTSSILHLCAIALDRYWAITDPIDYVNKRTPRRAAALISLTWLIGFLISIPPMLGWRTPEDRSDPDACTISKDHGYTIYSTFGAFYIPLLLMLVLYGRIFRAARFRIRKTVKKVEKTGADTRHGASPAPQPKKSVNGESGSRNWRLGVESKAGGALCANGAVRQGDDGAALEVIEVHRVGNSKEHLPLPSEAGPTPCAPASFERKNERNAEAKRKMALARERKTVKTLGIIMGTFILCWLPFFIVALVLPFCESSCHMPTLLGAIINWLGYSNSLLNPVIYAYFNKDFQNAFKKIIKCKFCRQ
row,Compound,inhibition
1,COc1ccc(CCN2C(=O)c3[nH]nc(-c4ccccc4O)c3C2c2ccc(C)cc2)cc1OC (configuration not stated),54.6% (active)
2,N#CC1=C(N)C(C#N)(C#N)[C@H](c2ccsc2)[C@H]2COCC=C12,-8.8% (inactive)
3,Cc1ccc2c(C(=O)CN3CCCC3)c(C)[nH]c2c1,14.4% (inactive)
4,C=CCNc1nnc(C)c2ccccc12,0.9% (inactive)
5,CCn1c2c(c3ccc(OC)cc31)CCCC2=O,-8.1% (inactive)
6,CC(=O)c1c(N)n(C)c(=O)n(C)c1=O,1.2% (inactive)
7,c1csc(CN2CCN(Cc3cccs3)C2c2cccs2)c1,78.7% (active)
8,Cc1cc(NC(=O)CCC(=O)N(c2cccc(F)c2)C(C(=O)NC2CCCC2)c2ccncc2)no1 (configuration not stated),-3.5% (inactive)
9,CCN1CCN(c2c(Cl)cccc2NC(=O)c2ccc(Br)o2)CC1,63.5% (active)
10,CCn1c(CSc2nncn2-c2ccc(OC)cc2)nc2cc(S(=O)(=O)N(C)C)ccc21,0.4% (inactive)
11,COC(=O)c1ccc(/C=N\n2c(C)nnc2C)cc1,0.3% (inactive)
12,O=C(C1CC1)N1CCN=C1SCc1ccc(Cl)cc1,13% (inactive)
13,N#Cc1ccc(COC(=O)Cn2nnc(-c3ccccc3)n2)cc1,7.6% (inactive)
14,CN1CCN(S(=O)(=O)c2ccc(NC(=O)C3CCCO3)cc2)CC1 (configuration not stated),-0.1% (inactive)
15,CCCCNC(=O)c1ccccc1NC(=O)c1ccccc1N(C)S(C)(=O)=O,-13.1% (inactive)
16,COC(=O)N1CN(C(=O)OC)CN(C(=O)OC)C1,-7% (inactive)
17,COc1ccc(CCN(C)CCN2C(=O)c3ccccc3C2=O)cc1OC,-14.2% (inactive)
18,Cc1ccc(-c2noc(CCC(=O)Nc3ccccc3N3CCN(C)CC3)n2)cc1,5.2% (inactive)
19,CSCC[C@H](NC(=O)NCc1cccs1)C(=O)O,4.7% (inactive)
20,COC(=O)c1ccc(NC(=O)CSc2nnc(Cc3cccn3C)n2-c2ccc(F)cc2)cc1,3.3% (inactive)
21,Cc1ccc(C(=O)Nc2nnc(-c3cccs3)s2)cc1C,-13.8% (inactive)
22,CN1CCN(CC(=O)C23CC4CC(CC(C4)C2)C3)CC1,4.4% (inactive)
23,O=C(CN1CCOc2ccccc21)N1CCC(Cc2ccccc2)CC1,4.5% (inactive)
24,Cc1ccc(-n2c(Cc3cccs3)nnc2SCC(=O)OC(C)C)cc1,8.6% (inactive)
25,CN(CCC#N)c1ncnc2scc(-c3ccccc3)c12,11.5% (inactive)

row,Compound,inhibition
1,Cc1noc(C)c1S(=O)(=O)N(CC(=O)Nc1ccc2c(c1)OCCO2)c1ccc(C(C)C)cc1,2% (inactive)
2,CC(=O)c1ccc(Oc2cc(C)nc(-n3nc(C)cc3C)n2)cc1,45.2% (active)
3,CCOc1cc(CN2CCN(C(=O)CC(C)C)CC2)ccc1OC,-2.9% (inactive)
4,CCN1CCN(Cc2c(O)ccc3c(=O)c(-c4ccc(OC)c(OC)c4)c(C(F)(F)F)oc23)CC1,4.3% (inactive)
5,CCN(CC)S(=O)(=O)c1cccc(C(=O)Nc2ccccc2)c1,16.2% (inactive)
6,c1csc(-c2nc(-c3ccncc3)no2)c1,-12.8% (inactive)
7,CC1Cc2ccccc2N1C(=O)CSc1nnc(-c2ccc(S(=O)(=O)N3CCCCC3)cc2)o1 (configuration not stated),1.4% (inactive)
8,Cc1ccnc(SCCn2c(Br)nc3c2c(=O)[nH]c(=O)n3C)n1,-4.8% (inactive)
9,Cc1ccc(C2(c3ccc(C)cc3)NC(=O)N(Cc3c(C)noc3C)C2=O)cc1,1.9% (inactive)
10,CCOc1ccc(-c2cn(S(=O)(=O)c3cccc4nsnc34)nc2N)cc1,11.8% (inactive)
11,Cc1ccc(S(=O)(=O)N2CCOCC2)cc1C(=O)NCc1ccc(F)cc1,3.3% (inactive)
12,Cn1nc(-c2ccc(N3CCOCC3)c(NC(=O)c3ccccc3)c2)c2ccccc2c1=O,26.6% (inactive)
13,COc1ccc(NC(C)=O)cc1NC(=O)CN1CCN(c2ccccn2)CC1,-0.2% (inactive)
14,C/C(=C\C(=O)c1ccc(Br)cc1)N1CCCCC1,0.5% (inactive)
15,Cc1ccc(NC(=O)Cn2nc(C)c3ccccc3c2=O)c(C)c1,2.8% (inactive)
16,c1ccc(-c2cn3cccnc3n2)cc1,-0.3% (inactive)
17,O=C(CC(NS(=O)(=O)c1ccc(Cl)cc1)c1ccco1)NC1CCCC1 (configuration not stated),7.3% (inactive)
18,CCOc1cc(/C=N/n2cnnc2)c(Br)cc1O,-8.1% (inactive)
19,COc1ccc(C(CNC(=O)c2cccnc2SC)N2CCOCC2)cc1 (configuration not stated),5.3% (inactive)
20,CCCCOc1ccc(C(C)(O)CCN2CCOCC2)cc1 (configuration not stated),8.9% (inactive)
21,CCOC(=O)Cn1c2c(c(-c3ccccc3OC)cc1=O)CCCC2,17.8% (inactive)
22,O=S(=O)(Nc1nccs1)c1ccc2c(c1)OCCO2,-0.3% (inactive)
23,Cc1ccc(N2C(=O)c3ccccc3C2(O)c2ncc[nH]2)cc1 (configuration not stated),3.5% (inactive)
24,CC(=NC1CCN(Cc2ccccc2)CC1)c1c(O)[nH]c(=O)[nH]c1=O,-6.7% (inactive)
25,COc1cccc(NC(=O)Nc2nnc(N3CCCCC3C)s2)c1 (configuration not stated),35.8% (inactive)

row,Compound,inhibition
1,COc1cc(OC)c(NC(=O)c2ccc(Br)o2)cc1Cl,5.1% (inactive)
2,CC(C)c1ccc(-c2nn[nH]n2)cc1,-0.6% (inactive)
3,COc1ccc(O)c(C=Nc2cc(C)on2)c1,4.6% (inactive)
4,COCCn1nnnc1C(c1cc2ccc(OC)cc2[nH]c1=O)N1CCc2ccccc2C1 (configuration not stated),1.8% (inactive)
5,CN(C)CCCn1c(N)c(C#N)c2nc(C#N)c(C#N)nc21,-28.3% (inactive)
6,CCOC(=O)CSc1nnc(CNC(=O)c2ccco2)n1-c1ccc(F)cc1,5.9% (inactive)
7,COc1ccccc1N1CCN(Cc2nnnn2CCc2ccccc2)CC1,5.1% (inactive)
8,Cc1ccc(C(c2nnnn2C(C)(C)C)N2CCc3ccccc3C2)cc1 (configuration not stated),-4.5% (inactive)
9,CC(C)Cc1cc(C(=O)Nc2cc(Br)ccc2O)no1,17.4% (inactive)
10,CCOC(=O)N1CCN(C(=O)C2CCCN(c3ncnc4c3sc3cccc(F)c34)C2)CC1 (configuration not stated),7.8% (inactive)
11,CCOC(=O)C1(Cc2ccc(O)cc2)NC(c2ccccc2F)C2C(=O)N(C)C(=O)C21 (configuration not stated),6.2% (inactive)
12,O=C(Cn1cnc2c(nnn2Cc2ccc(F)cc2)c1=O)NCc1ccc2c(c1)OCO2,2% (inactive)
13,COc1ccccc1N1CCN(C(=O)CN(Cc2ccc(Cl)cc2)S(C)(=O)=O)CC1,17.7% (inactive)
14,O=C(COc1ccc(S(=O)(=O)NCCc2ccccc2)cc1)N1CCCC1,-0.2% (inactive)
15,O=C(CCCn1c(SCC(=O)c2ccc(F)cc2)nc2ccccc2c1=O)NCc1ccco1,7.8% (inactive)
16,Cc1ccc(CNC(=O)CCCNC(=O)c2ccc(Cl)cc2)n1C,-4.8% (inactive)
17,O=C(O)CCN1C(=O)CC2(CCCCC2)C1=O,6.3% (inactive)
18,COc1ccc(OC)c(C(c2nnnn2C(C)(C)C)N2CCc3ccccc3C2)c1 (configuration not stated),48.2% (active)
19,COc1ccc(-c2nnco2)cc1OC,2% (inactive)
20,CSc1cccc(NC(=O)CSc2ccccc2)c1,-10.6% (inactive)
21,CCOC(=O)c1ccc(NC(=O)CSc2ncccn2)cc1,-16.8% (inactive)
22,COc1ccc(S(=O)(=O)N2CCOCC2)cc1C(=O)Nc1nc2ccccc2s1,-17.7% (inactive)
23,O=C(CSc1nnc2ccccn12)c1ccccc1,3.3% (inactive)
24,O=C(Nc1nsc(-c2ccccc2)n1)c1ccncc1,-6.7% (inactive)
25,CCSC1(SCC)N=C(N)C2(C#N)C(c3ccccc3)NC(C)=CC12C#N (configuration not stated),1.4% (inactive)

row,Compound,inhibition
1,O=C(O)c1cscn1,-20.4% (inactive)
2,O=C(/C(=N\O)n1cncn1)c1ccc(Br)cc1Br,-1.8% (inactive)
3,Cc1ccc(Oc2ccc(N)cc2)cc1,11.4% (inactive)
4,CCOc1cc(-c2noc(CCC(=O)N3CCOCC3)n2)ccc1OC,-10.7% (inactive)
5,CC(C)COC(=O)c1ccc(NC(=O)C2C3C=CC(C3)C2C(=O)O)cc1 (configuration not stated),4.8% (inactive)
6,O=C(Nc1cc(C(F)(F)F)ccc1Cl)c1cc(C2CC2)on1,2.5% (inactive)
7,COc1ccc(-c2ccc(Nc3ccc(S(=O)(=O)N4CCCC4)cc3)nn2)cc1OC,-0.9% (inactive)
8,COc1ccc(OC)c(C(=O)CSc2nnc(-c3cccs3)o2)c1,-4.9% (inactive)
9,COc1ccc(C)c(Cn2c(-c3nonc3N)nc3ccccc32)c1,38.7% (inactive)
10,CN1CCN(C(=O)C2C3C=CC(C3)C2C(=O)O)CC1 (configuration not stated),-4% (inactive)
11,COC(=O)Cc1c(C)c2ccc(OCC(=O)NCc3ccc4c(c3)OCO4)cc2oc1=O,12.5% (inactive)
12,CCOC(=O)CSc1nc2c(c(=O)n(C)c(=O)n2C)n1Cc1ccccc1F,-3.1% (inactive)
13,Cc1ccc(N2C(=O)CC(NCc3ccc4c(c3)OCO4)C2=O)cc1Cl (configuration not stated),-4.3% (inactive)
14,COc1ccc(C2OC(=O)CC2C(=O)NC(C)C)cc1 (configuration not stated),-3.4% (inactive)
15,COc1ccc(N2CCN(C3CC(=O)N(c4ccc5c(c4)OCCO5)C3=O)CC2)cc1 (configuration not stated),-12.3% (inactive)
16,COc1cc2[nH]c(=S)n(CCN3CCCCC3C)c(=O)c2cc1OC (configuration not stated),2.5% (inactive)
17,Cc1nc(C)c2c(c1C(F)(F)F)-c1ccccc1C2(F)F,-9.3% (inactive)
18,CCn1nnc(NC(=O)c2cc(Cl)c(OC)c(Cl)c2)n1,-4.7% (inactive)
19,CC12CN(Cc3ccccc3)CC(C)(CN(Cc3ccccc3)C1)C2=NO,50.1% (active)
20,Nc1nonc1-c1nc2ccccc2n1Cc1ccc(F)cc1,48% (active)
21,Cc1ccccc1Nc1nc(N)nc(CN2CCN(c3ccccn3)CC2)n1,2% (inactive)
22,COc1cc(Cl)c(S(=O)(=O)n2cnc(C)c2)cc1Cl,-7.5% (inactive)
